Screening data (PubChem)
M1 antag = human M1 muscarinic receptor antagonists, primary screen, CHO-K1 cells, Fluo-8 calcium fluorescence, 1536-well; CHO-K1 hM1, ACh EC80 antagonist; Muscarinic acetylcholine receptor M1 (Homo sapiens), P11229; inhibition, % at 3 µM; 360,000 compounds, 1.3% hits;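 active means percent inhibition above its own plate's cutoff, namely the mean of that plate's compound wells plus 3 SD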;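 further: peak over basal fluorescence ratio during 140 s after agonist addition; 0% = ACh EC80 plus DMSO and 100% = DMSO alone without agonist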
Target sequence (P11229 whole entry, looked up): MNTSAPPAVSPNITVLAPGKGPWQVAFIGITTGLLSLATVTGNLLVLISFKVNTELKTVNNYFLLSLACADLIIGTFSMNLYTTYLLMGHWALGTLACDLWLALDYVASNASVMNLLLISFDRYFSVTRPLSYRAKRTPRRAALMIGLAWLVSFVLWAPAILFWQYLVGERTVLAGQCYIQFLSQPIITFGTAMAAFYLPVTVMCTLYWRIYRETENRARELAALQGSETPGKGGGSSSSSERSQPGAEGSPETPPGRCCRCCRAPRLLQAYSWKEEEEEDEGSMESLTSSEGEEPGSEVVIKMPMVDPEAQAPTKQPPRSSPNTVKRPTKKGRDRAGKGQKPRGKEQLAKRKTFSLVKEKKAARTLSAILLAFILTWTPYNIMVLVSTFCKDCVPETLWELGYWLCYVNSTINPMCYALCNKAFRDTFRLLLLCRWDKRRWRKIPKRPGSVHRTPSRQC
CHO-K1 Ca antag = nonselective inhibitor or artifact in parental CHO-K1 cells; AID 602250; 360,000 compounds, 0.6% hits; inhibition, % at 3 µM; ATP-induced calcium, Fluo-8 fluorescence;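 active means inhibition above a per-plate cutoff, the plate's mean sample inhibition plus 3 SD, cut at about 24% in these data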;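 further: 0% = DMSO plus EC80 ATP and 100% = DMSO alone without ATP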
M1 ag = human M1 muscarinic receptor agonists, primary screen, Fluo-8 calcium fluorescence, CHO-K1 cells, HTS | CHO-K1 hM1, agonist mode; 0% DMSO, 100% acetylcholine EC100 | activation, % at 3 µM | 360,000 compounds, 0.33% hits | Muscarinic acetylcholine receptor M1 (Homo sapiens), P11229;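 active means activation above the run's mean compound activation plus 3 SD, cut at about 16% in these data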;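 further: peak over basal fluorescence ratio within a 140 s kinetic read after compound addition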
M1 ag parental = counter-screen for M1 agonists: effect in parental CHO-K1 cells; 360,000 compounds, 0.48% hits; AID 602248, 2012; activation, % at 3 µM; Fluo-8 calcium fluorescence; scaled to maximal ATP response, vehicle zero; in the data active means activation above about 15%;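 further: untransfected CHO-K1 host cells lacking M1 receptor as counterscreen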
M1 PAM parental = nonselective calcium activators in parental CHO-K1 cells, primary screen, counter-screen for M1 PAM project, cell-based, Fluo-8 calcium fluorescence, full deck, 1536-well; activation, % at 3 µM; 360,000 compounds, 0.02% hits; ATP EC20; 0% at ATP EC20, 100% at ATP max;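 active means activation above the run cutoff, the mean activation of all test compounds plus 3 SD, cut at about 40% in these data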;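 further: peak over basal fluorescence ratio in a 140 s read after ATP addition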
M1 PAM = human M1 muscarinic receptor positive allosteric modulators, primary screen, CHO-K1 cells, Fluo-8 calcium fluorescence, 1536-well; Muscarinic acetylcholine receptor M1 (Homo sapiens), P11229; CHO-K1 hM1, ACh EC20; 0% = ACh EC20, 100% = maximal ACh; activation, % at 3 µM; 360,000 compounds, 0.088% hits; in the data active means activation above about 19%, passing the limit was not always enough
Starred values were filed as active, the others as inactive. The list is not random: actives were taken first. Their share in the collection is about 2.3%.

SMILES | M1 antag | CHO-K1 Ca antag | M1 ag | M1 ag parental | M1 PAM parental | M1 PAM
COCc1ccc(C(=O)NCC2(N3CCCCC3)CCCCC2)cc1 | 2 | -2 | -9 | 16* | -18 | 1
CCN1CCCC1CNC(=O)c1ccc(Sc2ccccc2Cl)c([N+](=O)[O-])c1 (configuration not stated) | 99* | 0 | -8 | 1 | -10 | -26
O=C(CN1CCOCC1)Nc1ncc(Cc2cccc(Cl)c2Cl)s1 | -4 | -6 | -2 | 8 | 18 | 11
CC(=O)N1CCN(S(=O)(=O)c2cccc(C(=O)NC3CCCC(C)C3C)c2)CC1 (configuration not stated) | 1 | 2 | -1 | 1 | -1 | -1
COc1ccc(-c2cc(C(=O)N(C)Cc3ccccc3F)c3ccccc3n2)cc1OC | 40* | 8 | -2 | 5 | 1 | -16
CC(C)c1nnc(NC(=O)CCC(=O)N2CCN(C3CCCCC3)CC2)s1 | 9 | -11 | 22* | 1 | 2 | -12
OCCC1CN(Cc2ccc(Oc3ncccn3)cc2)CCN1C1CCCC1 (configuration not stated) | 17 | 5 | -11 | 0 | -6 | -21
O=C(Nc1ccc(Cl)c(S(=O)(=O)N2CCOCC2)c1)c1ccc(OCC2CCCO2)cc1 (configuration not stated) | 36* | 24* | 0 | 11 | -17 | -30
O=c1oc2c(O)cccc2cc1-c1nc2ccccc2[nH]1 | 10 | 11 | 18* | 13 | -8 | -9
CN(C(=O)Cn1c(Cl)nc2c1c(=O)n(C)c(=O)n2C)C1CCS(=O)(=O)C1 (configuration not stated) | 23* | 4 | -2 | 0 | -21 | -10
CCOC(=O)c1nn(-c2ccc(C)cc2)c(=O)c2c(N)scc12 | 22 | 33* | 0 | -1 | -9 | -7
COc1ccccc1CNc1nc(NCc2cccc(OC)c2OC)c2sccc2n1 | 32 | -5 | 0 | 9 | 11 | -24
O=C(Nc1ccncc1)Nc1cccc(C(F)(F)F)c1 | 7 | 23 | 8 | 14 | -20 | -3
c1ccc(CNc2nc(NCc3cccs3)nc3ccsc23)cc1 | 25 | 14 | 14 | 16* | 11 | -21
CN1CCS/C1=C\C=C1/SC(=S)N(CC(=O)O)C1=O | 6 | 11 | 12 | 40* | 7 | -8
COc1ccc(C(C)=O)cc1COC(=O)CNC(=O)c1ccc(F)cc1 | 2 | 0 | -5 | 2 | 5 | -4
O=C1CSC2(C(=O)N3CCCc4cccc2c43)N1c1cccc(C(F)(F)F)c1 (configuration not stated) | 89* | -8 | -8 | 0 | 12 | -22
Cc1ccc(S(=O)(=O)Nc2ccc(Oc3cccnc3)nc2)cc1 | -7 | -11 | 2 | 3 | 15 | 1
O=C(NCCc1ccccc1)c1nc(-c2cccs2)no1 | -6 | 26* | -10 | 0 | 4 | 8
O=C(C[C@@H]1C/C=C\C[C@H](Cc2ccc(F)cc2)C(=O)OC[C@H]2CCCN2C1=O)NCCO | -10 | -19 | -2 | 0 | 14 | 5
N=C(N)SCc1ncccc1O | -14 | -19 | 12 | 0 | 20 | 4
CC(OC(=O)/C(C#N)=C/c1ccc(N(C)C)cc1)C(=O)N(C)Cc1ccccc1 (configuration not stated) | 30* | 8 | 15 | 14 | -5 | -17
CN(C)CC(O)COC(c1ccccc1)c1ccccc1 (configuration not stated) | 39* | -4 | -10 | 1 | 12 | -34
Cc1c(CCOC(=O)CC23CC4CC(CC(C4)C2)C3)sc[n+]1CC(=O)c1ccccc1 | 19 | -14 | -5 | 1 | 19 | -10
CCc1ccc(NC(=O)c2nc(S(=O)(=O)Cc3ccccc3)ncc2Cl)cc1 | 31 | 30* | -5 | 1 | -16 | -12
SMILES | M1 antag | CHO-K1 Ca antag | M1 ag | M1 ag parental | M1 PAM parental | M1 PAM
C[C@@H]1CN([C@@H](C)CO)C(=O)CCCn2cc(nn2)CO[C@H]1CN(C)S(=O)(=O)c1cccs1 | 11 | 8 | -2 | 0 | -11 | -4
Cc1cc2nnc(SC(C)C)n2c2ccccc12 | 33* | -3 | -2 | 0 | -1 | -10
CC(C)C[C@H]1CNC(=S)N1CC1CCCN1C[C@H](CC(C)C)N1C[C@H](CC(C)C)N(CCc2ccccc2)C1=S (some centres not stated) | -2 | 0 | -6 | 0 | 3 | -3
CN(CC1CCCN(CCc2ccc(Cl)cc2)C1)C(=O)C(=O)c1ccco1 (configuration not stated) | 44* | 0 | -5 | 0 | -4 | -19
CN1CCCN=C1COC(=O)C(O)(c1ccccc1)C1CCCCC1 (configuration not stated) | 99* | 2 | -8 | 0 | -10 | -26
COc1cccc(C(=O)N2CCN(C3CCC(c4ccccc4)CC3)CC2)c1OC (configuration not stated) | 22 | -12 | 43* | 1 | 2 | -11
Cc1cc(OCC(=O)Nc2ccncc2)cc(C)c1Cl | 30* | 16 | 2 | 10 | -8 | -13
Fc1ccc(-c2nnc(SCc3cccnc3)o2)cc1 | 3 | 3 | -9 | 0 | 10 | 2
CCN(CC)CCNC(=O)CCc1c(C)nc2c(c(C)nn2-c2ccc(C)cc2)c1C | -5 | -9 | -11 | 3 | 12 | 2
FC(F)(F)c1nc(-c2ccncc2)ncc1-c1nnnn1-c1ccccc1 | -3 | -8 | -1 | 3 | 10 | 2
CCOC(=O)COc1ccc2c(c1)c(C(C)=O)c(C)n2-c1ccc(OC)cc1 | 5 | -8 | -6 | 2 | -12 | -2
CC(C)C(=O)NC(=S)Nc1ccc(S(=O)(=O)Nc2nccs2)cc1 | -4 | 5 | -12 | 16* | 7 | 7
CC(=O)NCCC(=O)Nc1ncc(S(=O)(=O)c2ccc([N+](=O)[O-])cc2)s1 | 3 | -1 | 1 | 1 | 4 | 0
CN1CCC(=O)N([C@H](CN=[N+]=[N-])Cc2ccccc2)CC1 | 0 | -19 | -9 | 0 | 15 | 3
Cc1onc(-c2ccccc2)c1C(=O)NNC(=S)NC(=O)/C=C/c1ccccc1 | 5 | -7 | 40* | 21* | 6 | -10
CC1CCC(C(C)C)C(OCC[N+](C)(C)C)C1 (configuration not stated) | 100* | -4 | -10 | 1 | -9 | -22
O=CNC1(c2ccccc2)CCCCC1 | -13 | -14 | -3 | 0 | 6 | 8
